Hits are enriched below; roughly 11% of the tested compounds scored in any of these assays.
PLK1 PBD inh: qHTS for Inhibitors of PLK1-PDB (polo-like kinase 1 - polo-box domain): Primary Screen; Serine/threonine-protein kinase PLK1 (Homo sapiens), P53350; Plk1 PBD binding of FITC phosphopeptide, fluorescence polarization; 360,000 compounds, 2.8% hits; Potency, µM, for the others: max response, negative = inhibition, actives largely listed as inhibitors; further: series mostly up to about 57 µM; on the % scale 0 is the no-effect control and ±100 the full control effect; nearly all actives have a fitted effect of over 65% in size
HP1b chromo inh: HTS for Inhibitors of HP1-beta Chromodomain Interactions with Methylated Histone Tails | AlphaScreen HP1-beta / biotin-H3K9me3 peptide binding | Chromobox protein homolog 1 (Homo sapiens), P83916 | AID 540317, 2011 | Potency, µM (doses to about 114 µM), without a hit: top-dose activity change, negative = inhibition, most hits filed as inhibitors | 390,000 compounds, 0.56% hits; further: nearly all actives have a fitted effect of over 70% in size
Target sequence (P83916 whole entry, looked up): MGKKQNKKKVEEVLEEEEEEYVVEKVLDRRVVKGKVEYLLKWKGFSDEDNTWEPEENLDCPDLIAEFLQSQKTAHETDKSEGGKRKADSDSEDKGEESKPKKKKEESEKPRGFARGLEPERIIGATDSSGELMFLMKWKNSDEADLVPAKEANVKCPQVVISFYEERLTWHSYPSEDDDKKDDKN
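AlphaScreen: HP1-beta (50 nM) preformed 30 min with biotin-H3(1-18)K9me3 peptide (50 nM) in PBS pH 7.4, 0.01% Tween-20. Compound added for 30 min at RT, then streptavidin donor/nickel chelate acceptor beads (10 ug/mL) for 30 min.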
G9a inh: qHTS Assay for Inhibitors of Histone Lysine Methyltransferase G9a; Histone-lysine N-methyltransferase EHMT2 (Homo sapiens), Q96KQ7; G9a H3K9 monomethylation, AlphaScreen, 2 h; Potency, µM (series often up to 102 µM), for the others: top-dose activity, negative = inhibition, hits mostly inhibitors; 350,000 compounds, 8.8% hits; further: on the % scale 0 is the no-effect control and ±100 the full control effect; nearly all actives have a fitted effect of over 75% in size
Target sequence (Q96KQ7 913-1193 limits assumed): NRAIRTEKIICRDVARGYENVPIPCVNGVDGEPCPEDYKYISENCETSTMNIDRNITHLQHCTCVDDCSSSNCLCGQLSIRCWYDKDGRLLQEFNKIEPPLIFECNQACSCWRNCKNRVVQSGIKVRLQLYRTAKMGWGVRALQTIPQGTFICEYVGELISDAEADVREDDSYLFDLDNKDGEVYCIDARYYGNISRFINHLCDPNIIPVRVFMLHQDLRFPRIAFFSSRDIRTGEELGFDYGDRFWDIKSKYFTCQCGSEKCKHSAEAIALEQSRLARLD
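Compounds were preincubated with 20 nM G9a for 15 min, after which biotinylated H3K9 peptide (500 nM) and SAM (20 uM) started a 2 h room-temperature reaction. Monomethylated product was quantified by antibody-based AlphaScreen chemiluminescence.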
JMJD2A Tudor inh: qHTS Assay for Inhibitors of JMJD2A-Tudor Domain. 390,000 compounds, 4.4% hits. Potency, µM (doses to about 114 µM), for inactives: top-dose activity change, negative = inhibition, hits mostly inhibitors. AlphaScreen JMJD2A-Tudor / H3K4me3 peptide binding. Lysine-specific demethylase 4A (Homo sapiens), O75164. AID 504339, 2011; further: on the % scale 0 is the no-effect control and ±100 the full control effect; nearly all actives have a fitted effect of over 50% in size
VDR inh: Inhibitors of the vitamin D receptor (VDR): qHTS; VDR-SRC2-3 peptide fluorescence polarization, 2 h; 400,000 compounds, 0.93% hits; AID 504847, 2011; Potency, µM, without a hit: max response, negative = inhibition, hits mostly inhibitors; Vitamin D3 receptor (Homo sapiens), P11473; further: on the % scale 0 is the no-effect control and ±100 the full control effect
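FP read-out; VDR + SRC2-3 coactivator peptide; 23 nl compound by pintool; 2 h RT incubation; reagents held at 4 deg C, protected from light.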
BAZ2B block: qHTS Assay for Inhibitors of BAZ2B. Bromodomain adjacent to zinc finger domain protein 2B (Homo sapiens), Q9UIF8. AlphaScreen BAZ2B-H3K14Ac peptide displacement. Potency, µM (doses to about 114 µM), inactives show at the top dose activity change, negative = inhibition, most hits filed as inhibitors. 360,000 compounds, 4.4% hits. AID 504333, 2011; further: on the % scale 0 is the no-effect control and ±100 the full control effect; nearly all actives have a fitted effect of over 60% in size
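AlphaScreen displacement: compounds (up to 110uM) incubated 30 min at room temperature with a preformed 50 nM BAZ2B/50 nM biotinylated H3K14Ac peptide complex in PBS pH 7.4 with Tween-20. Donor and acceptor beads at 10 ug/mL final added, 20 min light-protected before reading.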
Starred values were filed as active, the others as inactive; [ ] = dose if it differs, or a comment. The call rests on the fitted dose curve; in most records, active means well fitted curve in the direction sought with a large enough effect; inconclusive means small, poorly fitted or top-dose-only effect, or another doubt; inactive means no such curve, though single readings can be large; an effect the other way counts as inactive or inconclusive. Potency means the concentration at half of the fitted maximal effect.

What do the screens show for `Cc1ccc(NCC(=O)N/N=C/c2ccncc2)cc1`?
PLK1 PBD inh: -11%; HP1b chromo inh: 23%; G9a inh: 4%; JMJD2A Tudor inh: -5%[57.1 µM]; VDR inh: 13%; BAZ2B block: -37%

Results for Cc1cc(C)c(NC(=O)Cn2nc(-c3ccncc3)ccc2=O)c(C)c1 ?
HP1b chromo inh: 24%[57 µM]; G9a inh: 3%[59 µM]; JMJD2A Tudor inh: -7%; VDR inh: 6%; BAZ2B block: 1%

How did CC(C#N)Sc1ncnc2sc(-c3ccccc3)cc12 (stereo not drawn) do in these assays?
PLK1 PBD inh: -4%; HP1b chromo inh: 15%; G9a inh: 9%; JMJD2A Tudor inh: -5%; VDR inh: -10%; BAZ2B block: -1%

How did COc1cc(NS(=O)(=O)c2ccc(NC(=S)NC(=O)/C=C/c3ccco3)cc2)ncn1 do in these assays?
PLK1 PBD inh: 13µM*; HP1b chromo inh: inconclusive; G9a inh: inconclusive; JMJD2A Tudor inh: 18µM*; VDR inh: 11%; BAZ2B block: -35%

Results for CCOC(=O)C1CCCN(C(=O)c2sc3nc(-c4ccc(OC)cc4)cn3c2C)C1 (stereo not drawn) ?
PLK1 PBD inh: -2%; HP1b chromo inh: 25%; G9a inh: 40µM*; JMJD2A Tudor inh: -28%; VDR inh: 17%; BAZ2B block: inconclusive

What do the screens show for `COc1cc(OC)c(NC(=O)CCNC(=O)Cn2cnc3ccccc3c2=O)cc1Cl`?
PLK1 PBD inh: 13µM*; HP1b chromo inh: -20%; G9a inh: -11%[2.33 µM]; JMJD2A Tudor inh: -33%[11.4 µM]; VDR inh: -23%; BAZ2B block: 7%

How did Cc1ccc(-n2c(SCC(=O)OC(C)C)nnc2-c2cnccn2)cc1 do in these assays?
PLK1 PBD inh: -3%; HP1b chromo inh: 4%; G9a inh: 18%; JMJD2A Tudor inh: -14%; VDR inh: -4%; BAZ2B block: 11%

What do the screens show for `CCOCc1nnc(NC(=O)c2cc(OC)cc(OC)c2)s1`?
PLK1 PBD inh: -7%; HP1b chromo inh: 21%; G9a inh: 32µM*; JMJD2A Tudor inh: -27%; VDR inh: 0%; BAZ2B block: -16%

Results for Cc1ccc(C(=O)C[n+]2ccc3ccccc3c2)cc1 ?
PLK1 PBD inh: 8%; HP1b chromo inh: 26%; G9a inh: -37%; JMJD2A Tudor inh: -5%; VDR inh: 9%; BAZ2B block: -7%

What do the screens show for `COC(=O)c1cc(S(=O)(=O)N2CCCCC2)c[nH]1`?
PLK1 PBD inh: -3%; HP1b chromo inh: inconclusive; G9a inh: 20%[59 µM]; JMJD2A Tudor inh: 45µM*; VDR inh: 2%; BAZ2B block: -25%

What do the screens show for `CC(=O)OCC1(C)CN(c2ccccc2)N(C(=O)c2ccc(C(C)(C)C)cc2)C1=O` (stereo not drawn)?
PLK1 PBD inh: -6%; HP1b chromo inh: 63%; G9a inh: 40µM*; JMJD2A Tudor inh: -18%; VDR inh: 3%; BAZ2B block: -24%

How did O=C(CN(c1ccccc1)S(=O)(=O)c1ccccc1)NCCSCc1ccco1 do in these assays?
PLK1 PBD inh: -10%; HP1b chromo inh: -16%; G9a inh: inconclusive; JMJD2A Tudor inh: 56µM*; VDR inh: -9%; BAZ2B block: 50µM*

What do the screens show for `O=C(O)c1cccc2c(-c3ccccc3)c(-c3ccccc3)[nH]c12`?
PLK1 PBD inh: 24µM*; HP1b chromo inh: -25%; JMJD2A Tudor inh: inconclusive; VDR inh: -19%; BAZ2B block: inconclusive

How did CCOC(=O)c1[nH]c(C)c(CCC(=O)Nc2cc(Cl)ccc2C)c1C do in these assays?
HP1b chromo inh: 15%[57 µM]; G9a inh: 6%[59 µM]; JMJD2A Tudor inh: -8%; VDR inh: 0%; BAZ2B block: 9%
